Measurements as given in ChEMBL document CHEMBL1157539, “Thousands of chemical starting points for antimalarial lead identification” (Nature, 2010).

Legend:
Assay type in all cases: functional
[1] = system: Plasmodium falciparum; experiment: GSK_TCMDC: Inhibition of Plasmodium falciparum 3D7 in whole red blood cells, using parasite LDH activity as an index of growth. Test compounds present at 2uM
[2] = system: Plasmodium falciparum; experiment: GSK_TCMDC: Inhibition of Plasmodium falciparum Dd2 in whole red blood cells, using parasite LDH activity as an index of growth. Test compounds present at 2uM
[3] = system: HepG2; experiment: GSK_TCMDC: Percent inhibition of human HepG2 cell line. Test compounds present at 10uM.

| Compound | Inhibition [1] | Inhibition [2] | Inhibition [3] |
| --- | --- | --- | --- |
| COc1ccc(NCCCNc2ccnc3ccccc23)cc1 | 88% | 17% | 34% |
| C=CCOC(=O)N1CCC(CNCc2cccc(-c3cccc(-c4nc5cccc(C)c5[nH]4)c3)c2)C1.O=C(O)C(F)(F)F (configuration not stated) | 100% | 69% | 22% |
| CC(C)NCc1ccc(OCc2cccc(COc3ccc(CNC(C)C)cc3I)c2)c(I)c1.Cl | 100% | 92% | 100% |
| CC(Nc1ccc2c(c1)CCC2)C(=O)Nc1cc(C(F)(F)F)ccc1N1CCOCC1 (configuration not stated) | 100% | 100% | 0% |
| Cn1ccnc1CNC(=O)c1ccc(-c2cccc(-c3nc4cc(C(F)(F)F)ccc4[nH]3)c2)cc1 | 100% | 80% | 20% |
| C(=NNc1nc2ccccc2[nH]1)c1ccccc1OCc1ccccc1 | 100% | 90% | 15% |
| COc1ccc2c(=NN=Cc3ccccc3Cl)cc(C)[nH]c2c1 | 100% | 99% | 5% |
| FC(F)(F)c1ccc(-c2ccc(CNC3CCN(CCN4CCOCC4)CC3)cc2)cc1 | 100% | 74% | 44% |
| CCC(C)c1ccc(NC(=O)Nc2ccc(Cn3ncc(N4CCCNCC4)c(Cl)c3=O)cc2)cc1.O=C(O)C(F)(F)F (configuration not stated) | 83% | 31% | 0% |
| COc1cccc2[nH]c(NCCCNCc3cc(Br)cc(Br)c3)nc12 | 88% | 2% | 5% |
| CC1(C)N=C(NC(=O)Nc2ccc([N+](=O)[O-])cc2)N=C(N)N1OCc1cccc2ccccc12 | 97% | 21% | 35% |
| Cc1cccc2nc(-c3cccc(-c4cccc(CNCC5CCCO5)c4)c3)[nH]c12.O=C(O)C(F)(F)F (configuration not stated) | 100% | 99% | 26% |
| CC(C)CN1C(=O)c2ccccc2C(C(=O)Nc2cccc(C#N)c2)C1c1cccs1 (configuration not stated) | 100% | 100% | 11% |
| Cc1cccc2nc(-c3cccc(-c4cccc(CNCCc5cccn5C)c4)c3)[nH]c12.O=C(O)C(F)(F)F | 91% | 49% | 4% |
| c1cncc(Oc2ccc(Nc3ccnc4cc(-c5cccc(CN6CCOCC6)c5)ccc34)cc2)c1 | 100% | 100% | 14% |
| COc1cc(C(=O)Nc2cccc(-c3nc4ccccc4[nH]3)c2)cc(OC)c1OC | 99% | 41% | 25% |
| c1ccc2[nH]c(CN(Cc3nc4ccccc4[nH]3)Cc3nc4ccccc4[nH]3)nc2c1 | 81% | 86% | 39% |
| O=C1O[C@H](c2ccccc2)[C@H](c2ccccc2)N(C(=O)OCc2ccccc2)[C@H]1Cc1ccccc1C1CCCC1 | 97% | 0% | 56% |
| Fc1cc(Cl)ccc1Nc1ccnc2cc(-c3scnc3CNCCN3CCOCC3)ccc12 | 99% | 84% | 0% |
| Cl.O=C(C=Cc1cccc(F)c1)NC1CCC(CCN2CCc3ccc(-c4cnccn4)cc3CC2)CC1 (configuration not stated) | 100% | 67% | 51% |
| CC(C)N1CCN(C(=O)c2ccc(CN(C)CCCN3CCN(c4cccc(Cl)c4Cl)CC3)s2)CC1.Cl | 94% | 35% | 74% |
| CC(C)(C)COc1ccc2c(N)n[nH]c2c1.Cl | 90% | 8% | 31% |

| Compound | Inhibition [1] | Inhibition [2] | Inhibition [3] |
| --- | --- | --- | --- |
| CCN(CC)CCCCCNc1c2ccc(Cl)cc2nc2ccc(OC)cc12.Cl | 99% | 99% | 96% |
| COc1ccc2nccc([C@@H](O)CN3CCC(NC(=O)c4cccc(C(=O)c5ccccc5)c4)CC3)c2c1 | 99% | 99% | 13% |
| O=C(NCCc1ccccc1)N(Cc1ccccc1-c1ccc(CNCCc2ccccc2)cc1)C1CCN(Cc2ccccc2)CC1.O=C(O)C(F)(F)F | 97% | 91% | 99% |
| O=C(N[C@@H](Cc1ccccc1)C(=O)NC1CCCCC1)c1ccc(O)c(-c2ccc(Cl)c(Cl)c2)c1 | 98% | 99% | 0% |
| CCOc1ccc(-c2nonc2NC(=O)CC(C)C)cc1OCC | 92% | 37% | 0% |
| CCCN1CCN(CCCCNc2c3ccccc3nc3ccccc23)CC1.Cl | 100% | 0% | 34% |
| COc1ccc2nc(C)cc(NCc3ccc4ccccc4c3)c2c1.Cl | 100% | 75% | 21% |
| Cc1cc(=O)[nH]c(-n2nc(C)cc2NC(=O)CC(c2ccccc2)c2ccccc2)n1 | 90% | 62% | 42% |
| Cc1cccc2nc(-c3ccc(-c4cccc(NC(=O)NCc5ccc(F)cc5)c4)cc3)[nH]c12 | 100% | 100% | 82% |
| COc1ccc(NC(C)C(=O)Nc2ccc(Br)cc2)cc1S(=O)(=O)N1CCCCC1 (configuration not stated) | 99% | 97% | 2% |
| O=C(NC1CCN(Cc2ccccc2)CC1)c1ccc(-c2nc3cc(Cl)c(Cl)cc3[nH]2)s1 | 100% | 99% | 17% |
| Cl.NC1=NC(c2ccccc2)N(c2ccc(Cl)c(Cl)c2)C(N)=N1 (configuration not stated) | 94% | 0% | 13% |
| N#Cc1c(N)n(CCc2ccc(F)cc2)c2nc3ccccc3nc12 | 92% | 36% | 8% |
| CC(=O)c1cccc(S(=O)(=O)NCCCNc2nc3cc(C)cc(C)c3cc2C#N)c1 | 95% | 75% | 11% |
| O=C(Nc1ccc(OC2CCN(Cc3ccsc3)C2)c(Cl)c1)c1ccsc1.O=C(O)C(F)(F)F (configuration not stated) | 85% | 70% | 4% |
| CSc1ccc(NC(=O)Nc2cc(C)nc3ccccc23)cc1 | 100% | 23% | 7% |
| CC(C)Sc1nc(-c2ccccc2)nc2c1COC(C)(C)C2 | 98% | 41% | 2% |
| O=C(NC(c1ccc(Cl)cc1)c1ccc2cccnc2c1O)c1ccccc1 (configuration not stated) | 87% | 80% | 44% |
| Cl.Cn1c2ccccc2c2c3ccccc3c(CNC(CO)(CO)CO)cc21 | 96% | 78% | 67% |
| Clc1cc(Cl)cc(Nc2ccnc(Nc3cc(Cl)cc(Cl)c3)n2)c1 | 99% | 73% | 11% |
| O=C1Nc2ccc3ncccc3c2/C1=C/Nc1ccc(Cn2ccnc2)cc1 | 100% | 85% | 33% |
| OC(CNc1ccnc(Nc2cccc(Cl)c2)n1)c1cccc(F)c1 (configuration not stated) | 90% | 29% | 16% |

| Compound | Inhibition [1] | Inhibition [2] | Inhibition [3] |
| --- | --- | --- | --- |
| Cl.N#Cc1ccc2c(c1)CCN(CCC1CCC(NC(=O)/C=C/c3nc4ccccc4s3)CC1)CC2 (configuration not stated) | 90% | 0% | 6% |
| Cc1ccc2c(c1)NCC21CCN(C[C@@H](O)C2CCN(c3cc(C#N)ccn3)CC2)CC1C (some centres not stated) | 90% | 79% | 28% |
| Cc1ccc2[nH]c(C)cc(=NN=Cc3ccc(Cl)cc3)c2c1 | 100% | 35% | 0% |
| C[C@H](Cc1ccc(C[C@@H](C)NC[C@H](O)c2cccc(Cl)c2)cc1)NC[C@H](O)COc1ccccc1.Cl | 96% | 60% | 99% |
| CN(C)c1ccc(-c2csc(C(=O)NCC3CCN(Cc4cccc(C(F)(F)F)c4)C3)c2)cc1.O=C(O)C(F)(F)F (configuration not stated) | 97% | 58% | 15% |
| CCOC(=O)C(C)(C)Oc1ccc(C(=C2CC(C)(C)CC(C)(C)C2)c2ccc(O)cc2)cc1 | 92% | 78% | 0% |
| Cl.O=C(CCCC(=O)Nc1ccc(C2=NCCN2)cc1)Nc1ccc(C2=NCCN2)cc1 | 91% | 81% | 3% |
| Br.Cc1cc(C)c(C)c(OCCCON2C(=N)N=C(N)NC2(C)C)c1C | 94% | 95% | 64% |
| Cc1ccc(NC(=O)c2ccc(-c3cc4cc(Cl)c(Cl)cc4[nH]3)cc2)cc1OCCN1CCCC1.O=C(O)C(F)(F)F | 100% | 90% | 7% |
| c1ccc([C@H]2CN3CCSC3=N2)cc1 [LEVAMISOLE] | 93% | 1% | 11% |
| O=C(Nc1cccc(C(F)(F)F)c1)c1cccc(S(=O)(=O)NC2CCCN(CC3CCCCC3)C2)c1.O=C(O)C(F)(F)F (configuration not stated) | 97% | 15% | 18% |
| COc1ccc(CNc2ncnc3c2[nH]c2ccc(F)cc23)cc1 | 93% | 71% | 38% |
| Cc1cc(=NN=Cc2ccccc2F)c2ccccc2[nH]1 | 100% | 81% | 14% |
| CC(C)C[C@@H](NC(=O)OC(C)(C)C)C(=O)Nc1ccc(Cc2ccc(NC(=O)[C@@H](CC(C)C)NC(=O)OC(C)(C)C)cc2)cc1 | 96% | 96% | 8% |
| C=CCOC(=O)N1CCC(CNCc2cccc(-c3ccc(-c4nc5cccc(C)c5[nH]4)cc3)c2)C1.O=C(O)C(F)(F)F (configuration not stated) | 100% | 82% | 24% |
| OC(CNc1ccnc(Nc2cccc(Cl)c2)n1)c1cccc(C(F)(F)F)c1 (configuration not stated) | 100% | 98% | 11% |
| COc1ccc(-c2nc3ccc(C)nc3nc2-c2ccc(OC)cc2)cc1 | 91% | 0% | 4% |
| CN1C(=C2SC(=Nc3ccc4ncccc4c3)N(Cc3ccccc3)C2=O)Sc2ccc(Cl)cc21 | 99% | 75% | 4% |
| COc1ccc(Nc2nc(N)c3cc(OC)c(OC)cc3n2)cc1OC.Cl | 99% | 5% | 0% |
| CCc1ccc(NC(=O)c2ccc(CN3CCCN(Cc4cccc(C)c4)CC3)cc2)cc1.O=C(O)C(F)(F)F | 80% | 0% | 53% |
